Records with an inconclusive call do not appear. A call without a number means that no potency is given here. Calls of active or inactive are those of the source. Calls come from the whole dose curve; as a rule, active = well fitted curve in the direction sought with a large enough effect; inconclusive = small, poorly fitted or top-dose-only effect, or another doubt; inactive = no such curve, though single readings can be large; an effect the other way counts as inactive or inconclusive.
Columns and labels:
[1] = molecular target: N-terminal Xaa-Pro-Lys N-methyltransferase 1 (Homo sapiens) (UniProt Q9BV86); assay: qHTS Assay for Inhibitors of N-terminal methyltransferase 1 (NTMT1): LOPAC validation of the NTMT1 SAHH-coupled ThioGlo3 Assay (AID 1347143);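 note: SAH from peptide methylation measured as thiol fluorescence via SAHH coupling and ThioGlo3; nearly all actives have a fitted effect of over 70% in size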; note: potency is the fitted concentration of half-maximal effect
Chain of N-terminal Xaa-Pro-Lys N-methyltransferase 1 (Homo sapiens) (Q9BV86 whole entry, looked up): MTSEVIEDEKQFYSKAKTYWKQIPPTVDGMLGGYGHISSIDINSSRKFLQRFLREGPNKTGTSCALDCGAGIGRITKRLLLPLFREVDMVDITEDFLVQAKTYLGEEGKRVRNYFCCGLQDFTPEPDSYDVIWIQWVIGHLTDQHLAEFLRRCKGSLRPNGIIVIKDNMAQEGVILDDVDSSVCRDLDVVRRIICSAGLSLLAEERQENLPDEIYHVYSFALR
How it was run: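 Recombinant human NTMT1 (125nM) was pre-incubated 1 min at room temperature with compounds over a concentration range, then a mix of 100uM SAM, 10uM SAHH and 15uM ThioGlo3 (concentrations in added reagent) was added. ThioGlo3 fluorescence (ex 340/em 450nm) after 30 min was normalized to the initial reading.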

[2] = test system: Zika virus NS2B-NS3 protease (unlinked); assay: Optimization of GU AMC qHTS for Zika virus inhibitors: Unlinked NS2B-NS3 protease assay (AID 1347151); note: nearly all actives have a fitted effect of over 80% in size; note: potency is the fitted concentration of half-maximal effect
How it was run: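 Noncovalent NS2B hydrophilic domain–NS3 protease complex (25 nM final) in 10 mM Tris-HCl pH 8.0, 0.01% Tween 20; AMC substrate, room temperature 15 min (~20% conversion); fluorescence change normalized, 4-parameter Hill fit.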

[3] = molecular target: Furin (Homo sapiens) (UniProt P09958); assay: Furin counterscreen qHTS for Zika virus inhibitors (AID 1347149);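 note: purified recombinant full-length human furin enzyme at 5 nM; fluorescence gain from furin cutting a BOC-RVRR-AMC peptide substrate over 15 min; top concentration of the series differs between compounds; nearly all actives have a fitted effect of over 70% in size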
Chain of Furin (Homo sapiens) (P09958 whole entry, looked up): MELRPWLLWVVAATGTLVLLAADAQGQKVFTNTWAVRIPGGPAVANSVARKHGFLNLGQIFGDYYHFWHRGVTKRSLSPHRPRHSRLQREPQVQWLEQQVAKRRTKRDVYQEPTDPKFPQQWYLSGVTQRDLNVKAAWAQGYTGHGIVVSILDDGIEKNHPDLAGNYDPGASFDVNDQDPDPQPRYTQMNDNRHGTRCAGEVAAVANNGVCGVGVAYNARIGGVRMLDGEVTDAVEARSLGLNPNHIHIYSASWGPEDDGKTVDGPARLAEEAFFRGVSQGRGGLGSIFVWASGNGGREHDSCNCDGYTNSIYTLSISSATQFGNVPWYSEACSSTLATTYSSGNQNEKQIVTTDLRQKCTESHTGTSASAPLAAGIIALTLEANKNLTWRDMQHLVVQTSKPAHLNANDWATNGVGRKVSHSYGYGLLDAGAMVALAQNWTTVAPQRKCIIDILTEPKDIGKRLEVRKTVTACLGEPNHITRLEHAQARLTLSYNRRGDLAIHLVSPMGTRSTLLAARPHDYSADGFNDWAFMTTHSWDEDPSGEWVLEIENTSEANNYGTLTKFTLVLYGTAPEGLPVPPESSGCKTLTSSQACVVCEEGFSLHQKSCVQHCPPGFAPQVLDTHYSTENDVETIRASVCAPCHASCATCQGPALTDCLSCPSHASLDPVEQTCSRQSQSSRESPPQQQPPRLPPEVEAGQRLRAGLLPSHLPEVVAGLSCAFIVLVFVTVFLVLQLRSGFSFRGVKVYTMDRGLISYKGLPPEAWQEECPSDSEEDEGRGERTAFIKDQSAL
How it was run: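 Fluorogenic cleavage of BOC-RVRR-AMC (2 microM final, Km ~15 µM) was monitored (ex 340, em 450 nm) at 37C after 15 min RT preincubation of 5 nM furin with compounds in HEPES pH 7.0 buffer with CaCl2 and Triton X-100. Percent inhibition was fitted to a 4-parameter Hill curve.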

[4] = test system: Zika virus NS2B-NS3 protease (linked construct); assay: Confirmatory screen NINDS AMC qHTS for Zika virus inhibitors (AID 1347152); note: nearly all actives have a fitted effect of over 70% in size; note: potency is the fitted concentration of half-maximal effect
How it was run: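 Linked NS2B-NS3 protease, 1 nM, in 10 mM Tris-HCl pH 8.0, 0.01% Tween 20; compounds preincubated 15 min at room temperature. Nle-KRR-AMC 10 microM (Km 18.3 µM); 15-min fluorescence change (340/450 nm) fitted to 4-parameter Hill.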

## CCCN1CCc2cc(O)cc3c2[C@H]1Cc1ccc(O)c(O)c1-3
[1]
  Potency: 35.5 µM (active)
[2]
  Potency: 26.7 µM (active)

## CC(C)(C)c1o[nH]c(=O)c1CC(N)C(=O)O (configuration not stated)
[1]
  Potency: inactive
[2]
  Potency: inactive

## CC[C@H](C)[C@H]1O[C@]2(C=C[C@@H]1C)C[C@@H]1C[C@@H](C/C=C(\C)[C@@H](O[C@H]3C[C@H](OC)[C@@H](O[C@H]4C[C@H](OC)[C@@H](O)[C@H](C)O4)[C@H](C)O3)[C@@H](C)/C=C/C=C3\CO[C@@H]4[C@H](O)C(C)=C[C@@H](C(=O)O1)[C@]34O)O2
[3]
  Potency: inactive
[2]
  Potency: inactive

## O=C1C=CC(=O)C=C1
[1]
  Potency: inactive
[2]
  Potency: inactive

## NC(CCCCCP(=O)(O)O)C(=O)O (configuration not stated)
[1]
  Potency: inactive
[2]
  Potency: inactive

## Clc1cc(I)cc(Cl)c1NC1=NCCN1
[1]
  Potency: inactive
[2]
  Potency: inactive

## CC(=O)c1c(O)c(C)c(O)c(Cc2c(O)c3c(c(C(=O)/C=C/c4ccccc4)c2O)OC(C)(C)C=C3)c1O
[1]
  Potency: 50.1 µM (active)
[2]
  Potency: 11.9 µM (active)

## Oc1cc(Cl)c(Cl)cc1Cl
[3]
  Potency: inactive

## N[C@@H](Cn1oc(=O)[nH]c1=O)C(=O)O
[1]
  Potency: inactive
[2]
  Potency: inactive

## NC(Cc1cc(O)c(O)cc1O)C(=O)O (configuration not stated)
[1]
  Potency: 44.7 µM (active)
[2]
  Potency: 7.52 µM (active)

## CC(=O)NBr
[1]
  Potency: inactive
[2]
  Potency: inactive

## C#CCN[C@H](C)Cc1ccccc1
[1]
  Potency: inactive
[2]
  Potency: inactive

## CC(C)(C)OC(=O)NC1[C@H]2CNC[C@@H]12 (some centres not stated)
[1]
  Potency: inactive
[2]
  Potency: inactive

## C[C@@H]1[C@@H]2Cc3ccc(O)cc3[C@@]1(C)CCN2CC1CC1
[3]
  Potency: inactive
[2]
  Potency: inactive

## CN(N=O)c1cc(O)ccc1O
[1]
  Potency: 3.55 µM (active)
[2]
  Potency: inactive

## CCS(=O)(=O)Nc1cccc(C(=C2CCCCC2)c2cnc[nH]2)c1
[1]
  Potency: inactive
[2]
  Potency: inactive

## CN1CCc2cc(O)cc3c2[C@H]1Cc1ccc(O)c(O)c1-3
[1]
  Potency: 35.5 µM (active)
[2]
  Potency: 23.8 µM (active)

## C[N+]1(C)CCOC(O)(c2ccc(-c3ccc(C4(O)C[N+](C)(C)CCO4)cc3)cc2)C1 (configuration not stated)
[1]
  Potency: inactive
[2]
  Potency: inactive

## O=C(NC1CN2CCC1CC2)c1cc2ccoc2cn1 (configuration not stated)
[1]
  Potency: inactive
[2]
  Potency: inactive

## CC12NC(Cc3ccccc31)c1ccccc12 (configuration not stated)
[1]
  Potency: inactive
[2]
  Potency: inactive

## C[C@@]1(C(=O)O)CC[C@]2(C)CC[C@]3(C)C4=CC(=O)c5cc(O)c(O)cc5[C@]4(C)CC[C@@]3(C)[C@@H]2C1
[3]
  Potency: inactive
[4]
  Potency: inactive

## CCCCCOc1cc2c(cc1-c1cc(/C=C/C(=O)O)ccc1O)C(C)(C)CCC2(C)C
[4]
  Potency: 9.87 µM (active)

Reference: PubChem BioAssay (NCATS)
